From PubChem BioAssay
Sampled rows, rich in hits. Any-hit rate of the full collection: about 2.3%.
TDP43 rescue = TDP-43 toxicity inhibition in yeast. TDP-43 expressing yeast growth rescue, BacTiter-Glo, 24 h. Potency, µM (series often up to 46.1 µM), without a hit: top-dose growth rescue (activation), usual class: activators. 410,000 compounds, 1.8% hits. AID 652104; note: potency is the fitted concentration of half-maximal effect; % of control where 0% means no effect; nearly all actives have a fitted effect of over 50% in size
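Galactose-induced TDP-43 yeast, OD600=0.02, compound pinned; 24 hr, 30 deg C; BacTiter-Glo luminescence for growth. Inhibitors of TDP-43 toxicity read as activators.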
FUS yeast rescue = suppressors of FUS proteinopathy in yeast; S. cerevisiae FUS-expressing, growth rescue, OD600, 24 h; Potency, µM (top dose mostly 76.6 µM), usual class: activators; 390,000 compounds, 0.24% hits; AID 1347120;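 note: potency is the fitted concentration of half-maximal effect; plate controls were DMSO vehicle for no effect and reference control for full effect; nearly all actives have a fitted effect of over 55% in size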
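Yeast expressing FUS under galactose induction, OD 0.005 in 2% galactose medium; compounds in a dilution series, 24 h at 30C. Growth rescue by absorbance at 600 nm; CP55940 positive control, DMSO negative.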
Abeta yeast res = compounds reversing amyloid beta toxicity in yeast | 410,000 compounds, 0.063% hits | Potency, µM (doses to about 46.1 µM), most hits filed as activators | yeast expressing A-beta42, growth rescue, OD600, 48 h; response scale: 0% DMSO, 100% iron-clioquinol control; note: potency is the fitted concentration of half-maximal effect; nearly all actives have a fitted effect of over 55% in size
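Yeast A-beta toxicity model in growth medium with pinned compounds, 48 h at 30 C; growth read as absorbance at 600 nm. Normalized to FeCl3/clioquinol equimolar mix (positive) and DMSO (negative).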
pAkt inh = Akt phosphorylation inhibition; Neuro2A IGF-stimulated pAkt S473 HTRF, 20 min; stronger effect = lower value; activity change, % for hits at 50 µM; 360,000 compounds, 0.32% hits; in the data active = activity change below about -80%; inconclusive = mostly about -51% to -80%; note: % is set by controls: 0 for no effect and ±100 for the full control effect
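Single-point screen (50 µM final compound) in Neuro2A cells stimulated 20 min with 6 nM IGF at 37 deg C. After lysis, Ser473-phosphorylated Akt read by HTRF (ex 330 nm, em 615/665 nm) as the 665/615 ratio.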
aSyn yeast inh = alpha-synuclein toxicity inhibition in yeast; 370,000 compounds, 0.14% hits; Yeast expressing alpha-synuclein, growth rescue, BacTiter-Glo, 24 h; Potency, µM (series often up to 46.1 µM), without a hit: at the top dose growth rescue (activation), most hits filed as activators; note: potency is the fitted concentration of half-maximal effect; % of control where 0% means no effect; nearly all actives have a fitted effect of over 65% in size
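Rescue of yeast growth: cells expressing toxic alpha-synuclein, induced in galactose at OD600 0.02, incubated with compound 24 h at 30 C. ATP luminescence quantified growth; inhibitors of toxicity appear as activators.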
* = called active by the depositor; i = inactive; ? = inconclusive; . = not tested or not shown; [ ] = another dose, or the depositor's remark. Unless noted, calls come from the whole dose curve; as a rule, active = well fitted curve in the direction sought with a large enough effect; inconclusive = small, poorly fitted or top-dose-only effect, or another doubt; inactive = no such curve, though single readings can be large; an effect the other way counts as inactive or inconclusive.

SMILES	TDP43 rescue	FUS yeast rescue	Abeta yeast res	pAkt inh	aSyn yeast inh
CCCCOc1ccc(CNC(=O)CN2CCSc3ccccc32)cc1	35.5µM*	?	?	.	?
O=[N+]([O-])c1cc(Br)c(Nc2ccccc2)c([N+](=O)[O-])c1	3.55µM*	i	i	i	5.9%
CC(C)CC1C(=O)N(Cc2cn(CCC3OCCO3)nn2)CCS(=O)(=O)N1Cc1ccc(-c2ccc(Cl)c(Cl)c2)cc1 (centres undefined)	28.0%	?	i	i	?
CSc1ccccc1NC(=O)COC(=O)/C=C/c1ccco1	5.01µM*	i	i	i	1.1%
Cc1c(CC(=O)NCCc2ccccc2F)c(=O)oc2c(C)c3occ(C(C)(C)C)c3cc12	6.9%	i	i	.	.
COc1ccccc1C(=O)Nc1nsc(-c2ccccc2)n1	12.6µM*	i	i	i	-5.5%
O=C(c1ccc(S(=O)(=O)Nc2ccccc2)cc1)N1CCCC1	-5.6%	i	i	i	0.7%
O=C(Cc1ccccc1)c1ccc(O)cc1	12.4%	i	?	i	-3.7%
Cc1cc(C)c(C)c(S(=O)(=O)N2CCN(c3ccc(O)cc3)CC2)c1C	?	i	i	i	15.8µM*
Cc1ccc(C)c(S(=O)(=O)c2cn(C)c3cc(N4CCCCC4C)c(F)cc3c2=O)c1 (centres undefined)	-6.3%	i	i	.	.
COc1cc(-c2cc(OC)c3c(C)oc(C)c3c(=O)c2)ccc1OC(=O)c1ccc(C)cc1	?	?	i	.	.
Cc1ccc2nc(-c3cccc(Br)c3)cc(C(=O)NC3=NCCS3)c2c1	20µM*	i	i	i	-25.6%
O=c1n(Cc2ccccc2)nc2n1-c1ccccc1OC2	?	i	i	.	.
COCC(=O)Nc1c(C(=O)Nc2ccccc2OC)oc2ccccc12	-10.8%	i	i	i	4.2%
C#CCOc1ccc2c(C)cc(=O)oc2c1	20µM*	i	i	i	0.1%
CCCCOC(=O)CSc1n[nH]c(=O)[nH]c1=O	4.2%	i	i	-123.8%*	1.8%
COc1ccccc1CNc1nc(-c2ccco2)nn1S(C)(=O)=O	5.4%	i	i	.	.
O=C1CSC(c2ccc(Cl)c(Cl)c2)N1c1nccs1 (centres undefined)	14.1µM*	i	i	i	0.6%[1.84 µM]
O=C(C1CC1)N1CCc2cc(Br)cc(S(=O)(=O)NC3CCCCC3)c21	9.4%	i	i	-118.7%*	-5.9%
CN(C)C(=O)c1ccc(NC(=O)Cn2nnnc2-c2ccccc2F)cc1	-3.6%	i	i	.	.
COc1cccc(NC(=O)N2CCc3nc(NCc4cccc(Oc5ccccc5)c4)ncc3C2)c1	21.2%	?	i	i	?
O=C(Nc1nnc(Cc2ccc(Cl)cc2)s1)C1CCN(C(=O)c2ccco2)CC1	.	.	.	.	5.8%
Cn1cnc([N+](=O)[O-])c1NC(C)(C)C	1.7%	i	i	i	-3.5%
COc1ccc(CC(=O)Nc2ccc3nc(N4CCCCC4)cc(C)c3c2)cc1	10.9%	i	i	.	.
COc1ccc(C(=O)N(CN2CCCC2=O)c2ccccc2OC)cc1OC	18.3%	i	i	-111.0%*	4.5%
SMILES	TDP43 rescue	FUS yeast rescue	Abeta yeast res	pAkt inh	aSyn yeast inh
O=C(CN1CCN(S(=O)(=O)c2cc(Cl)ccc2Cl)CC1)Nc1cccc(F)c1	35.5µM*	i	i	.	8.7%
CCOC(=O)c1sc(NC(=O)CN(CC)CC)c(C(=O)OCC)c1C	-13.3%	i	i	-81.1%*	16.1%
O=C(C1CC1)N1CCc2cc(Br)cc(S(=O)(=O)N3CCCCCC3)c21	25.4%	i	i	i	-19.1%
Cc1ccccc1-c1noc(-c2ccccc2OCC(=O)Nc2ccccc2[N+](=O)[O-])n1	6.0%	i	i	.	.
CCNC(=O)c1c2c(nc3ccccc13)C(=O)N(C1CCCCC1)C2	9.1%	i	i	.	.
Cc1nc(-c2ccc(F)cc2)sc1CCNC(=O)c1ccccc1C(F)(F)F	12.6µM*	i	i	.	.
O=C(Nc1ccccc1)c1ccc(Nc2c([N+](=O)[O-])cc([N+](=O)[O-])c3ccccc23)cc1	3.0%	i	i	i	-2.5%
Cc1cc(NC(=O)c2ccccc2Cl)no1	2.4%	i	i	-103.7%*	-1.7%
COc1ccc(-c2cc(C(=O)N3CCN(c4ncccn4)CC3)c3ccccc3n2)cc1	12.6µM*	i	i	i	-12.4%
O=C(COC(=O)c1cc(=O)[nH]c(=O)[nH]1)Nc1cccc(S(=O)(=O)N2CCOCC2)c1	0.6%	i	i	i	4.3%
CCOc1ccc(CNC(=O)CCCn2c(=O)c3cccn3c3ccc(F)cc32)cc1	13.2%	i	i	.	.
Cc1nc2c(-c3ccccc3)c(C)nn2c(C)c1CCC(=O)NCc1ccccc1Cl	-0.3%	i	i	.	.
O=C(CSc1nnc(-c2ccccn2)n1Cc1ccco1)c1ccccc1	-7.6%	i	i	i	8.4%
Cc1nc(C(=O)Nc2cccc(Cl)c2)nn1-c1cc(OC(C)C)c(Cl)cc1Cl	5.2%	31.6µM*	i	i	-11.1%
CN1CCN(C(=O)Cn2c(-c3cccs3)cc3ccccc32)CC1	12.0%	i	i	.	.
COc1ccc(C2Nc3ccccc3C(=O)N2c2ccc(F)cc2)cc1COc1ccc(NC(C)=O)cc1 (centres undefined)	.	.	.	.	0.9%
CCCCCCOC(=O)c1ccc(N)cc1	12.6µM*	i	i	i	1.7%
N#Cc1c(N)nc(SCC(=O)NCCc2ccccc2)c(C#N)c1-c1cccs1	16.2%	i	i	-89.4%*	0.5%
Cc1cccc(-c2nc3cc(NC(=O)c4ccc(OCC(C)C)cc4)ccc3o2)c1	18.1%	i	i	.	.
CCOc1ccccc1NS(=O)(=O)c1ccc2c(c1)CC(C)N2C(=O)C1CCC1 (centres undefined)	23.8%	?	i	.	.
O=C(c1ccc2c(Cl)c3c(nc2c1)CCCC3)N1CCN(c2ccccc2)CC1	?	i	i	.	.
CC(=O)CSc1ncnc2sc3c(c12)CCC3	25.1µM*	i	i	i	?
COc1cc(C#Cc2c(-c3cncn3C)n(C)c3ccc(-c4ccc(CN5CCOCC5)cc4)cc23)cc(OC)c1	?	i	i	i	-5.5%
